Rows were chosen to be rich in hits. Some 2.1% of all compounds tested hit in one or more screens of this group.
PABP FP inh = PABP poly(A) RNA binding inhibitors, primary screen, biochemical, fluorescence polarization, uHTS; Polyadenylate-binding protein 1 (Homo sapiens), P11940; AID 2014, 2009; inhibition, % at 35 µM; 1% of 290,000 active;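 also: calls also rest on retests at 20 µM and on dose response follow-up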
NRP1-CendR mod = modulators of CendR peptide binding to NRP-1, primary screen, biochemical, fluorescence polarization, uHTS. 0.85% of 360,000 active. AID 602438, 2012. FAM-RPARPAR peptide binding to NRP-1. inhibition, % at 25 µM. Neuropilin-1 (Homo sapiens), O14786;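 active = inhibition or corrected inhibition above about 18%, plus a signal ratio from 0.5 to 1.5, limit read from the data, passing the limit was not always enough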
MLLE-PAM2 inh = inhibitors of PABP1 MLLE–PAM2 peptide binding, primary screen, biochemical, fluorescence polarization, FITC-PAM2, GST-MLLE. 0.36% of 360,000 active. Polyadenylate-binding protein 1 (Homo sapiens), P11940. AID 588489, 2011. inhibition, % at 20 µM; in the data active = inhibition above about 35%, passing the limit was not always enough
eIF4H FP inh = human eIF4H binding inhibitors, primary screen, translation initiation inhibitor project, biochemical, uHTS, fluorescence polarization; AID 2012, 2009; 0.94% of 290,000 active; Eukaryotic translation initiation factor 4H (Homo sapiens), Q15056; inhibition, % at 35 µM; eIF4H fluorescence polarization binding assay;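 also: calls also rest on retests at 20 µM and on dose response follow-up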
Each line names hits and unclear results; the compound was inactive in the other large screens. Unless noted, no rule for the calls is given here.

CC(C)c1onc(C(=O)NC2CCCC2)c1[N+](=O)[O-]	PABP FP inh 55, eIF4H FP inh 8.3
O=C(c1ccc(=O)oc1)N1CCOCC1	PABP FP inh 66, eIF4H FP inh 88
COc1cc(C2C(C#N)=C(N)OC3=C2C(=O)CC(C)(C)C3)c([N+](=O)[O-])cc1OC (stereo unspecified)	PABP FP inh inconclusive, eIF4H FP inh inconclusive
Cc1c(N=Nc2c(-c3ccc([N+](=O)[O-])cc3)[nH]n(C(N)=S)c2=O)cccc1[N+](=O)[O-]	PABP FP inh active, MLLE-PAM2 inh 41, eIF4H FP inh inconclusive
O=C(NCCOc1cccc2cccnc12)c1cccs1	PABP FP inh 52, eIF4H FP inh active
CCCOC(=O)C1=C(C)N(C)C(=O)NC1c1cc2c(cc1Br)OCO2 (stereo unspecified)	none
Cc1cc(C)c2c(CN3CCCC3)cc(=O)oc2c1	none (no result: PABP FP inh, eIF4H FP inh)
COC(=O)C(C)N1C(=O)S/C(=C\c2ccc(-c3ccc(C(=O)O)cc3C)o2)C1=O (stereo unspecified)	PABP FP inh 45, eIF4H FP inh 52
COC(=O)[C@@]12CCCCN1[C@H](c1ccc(-c3cc(C(C)=O)cs3)cc1)[C@H]1C(=O)N(C)C(=O)[C@H]12	none (no result: PABP FP inh, eIF4H FP inh)
COc1ccc(OC)c(-c2csc(NC(=O)C3=NN(c4ccccc4)C(=O)CC3)n2)c1	none
CCn1c(C)cc(/C=C2\SC(=O)N(CC(=O)Nc3ccc(C)c(C)c3)C2=O)c1C	none
CC(=O)Nc1ccc(C2=NN(C)C(=NCc3ccccc3)SC2)cc1	NRP1-CendR mod 30
CC(C)CN1CCNC(=O)C1CC(=O)NCCCN1CCCc2ccccc21 (stereo unspecified)	PABP FP inh 52
CC(=O)Nc1cccc(NC(=O)CSc2nc(=O)n(CCN3CCOCC3)c3c2CCCC3)c1	none (no result: PABP FP inh, eIF4H FP inh)
NC(=O)c1ccccc1N1CCCCC1	none
CCn1c(=O)n(CC)c2cc(N3CCCC3)c(NC(=O)c3ccccc3C)cc21	NRP1-CendR mod 27
CCc1noc(C)c1C(=O)OCC(=O)c1ccccc1OC	none
COc1ccc(NC(=O)CSc2nc3[nH]ncc3c(=O)[nH]2)c(OC)c1	none (no result: PABP FP inh, eIF4H FP inh)
COc1cccc(OCC(=O)NNC(=S)Nc2ccc(Cl)cc2Cl)c1	NRP1-CendR mod 24
CC(=O)Nc1ccc(C(=O)/C=C/c2ccco2)cc1	PABP FP inh 3.8, eIF4H FP inh inconclusive
CNC(=O)c1ccsc1NC(=O)c1sc2ccccc2c1Cl	PABP FP inh 52.0, eIF4H FP inh 54.0
CCn1c(NC(=O)c2ccccc2)nc2ccccc21	none
N/C(COc1ncn(-c2ccccc2)n1)=N\S(=O)(=O)c1ccc(Cl)cc1Cl	none
CCOc1ccc(NC(=S)N=Nc2c(O)[nH]c3ccccc23)cc1	MLLE-PAM2 inh 37.8
CCOc1ccc2[nH]c(=O)c(CN(Cc3nnnn3Cc3ccco3)C3CCCCC3)cc2c1	PABP FP inh 32, eIF4H FP inh 57
CCN(CC)CC(=O)Nc1ccc(-c2nc3cc(NC(=O)CN(CC)CC)ccc3o2)cc1	NRP1-CendR mod 17
COc1ccc(S(=O)(=O)NC(C)C(=O)Nc2ccc3c(c2)OCO3)cc1OC (stereo unspecified)	NRP1-CendR mod 17
CC(C)CNS(=O)(=O)c1ccc(S(=O)(=O)N2CCC3(CC2)OCCO3)cc1	PABP FP inh active, eIF4H FP inh inconclusive
CCN(CC(=O)NC(C)C)C(=O)[C@H](C)NC(=O)c1ccc(Br)cc1	none
Cc1cc(C)cc(N(C(=O)CNC(=O)c2ccco2)C(C(=O)NC2CCCCC2)c2ccncc2)c1 (stereo unspecified)	NRP1-CendR mod 22
Cc1occc1C(=O)NNC(=O)c1ccccc1[N+](=O)[O-]	none
Cc1cccc(C(O)c2ncc(-c3ccccc3F)[nH]2)c1C (stereo unspecified)	NRP1-CendR mod 29.9 (no result: PABP FP inh, eIF4H FP inh)
CCOC(=O)CCCCCC(=O)Nc1ccc2c(c1)C(=O)N([C@H](C)CO)C[C@H](C)[C@@H](CN(C)C(=O)Nc1ccccc1)OCCCC[C@@H](C)O2	none (no result: PABP FP inh, eIF4H FP inh)
O=C(CSc1cccc[n+]1[O-])Nc1cc(S(=O)(=O)N2CCOCC2)ccc1N1CCOCC1	NRP1-CendR mod 28
O=C(NC(=S)Nc1cccc(Cl)c1N1CCCCC1)c1cccs1	none
COc1cc(Cl)c(C)cc1NC(=O)COc1ccc(C)nc1[N+](=O)[O-]	none (no result: PABP FP inh, eIF4H FP inh)
CC(C)c1ccc(S(=O)(=O)/N=C2/C=C(Sc3ncn[nH]3)C(=O)c3ccccc32)cc1	none
COC(=O)c1ccc(OC(=O)/C=C/c2ccco2)cc1	none
Cc1onc(-c2c(F)cccc2Cl)c1C(=O)NC1CCCCCC1	none
CC(Oc1cccc(Cl)c1)C(=O)NCc1ccc(S(N)(=O)=O)cc1 (stereo unspecified)	NRP1-CendR mod 30
Cc1ccc(C(=O)O)cc1-c1ccc(C=C2C(=O)c3ccccc3C2=O)o1	none
C=CCNC(=O)c1ccc(CN2CCC(Cc3ccccc3)CC2)cc1	PABP FP inh 84, eIF4H FP inh 95
CCOc1ccc(/C=C2\SC(=S)N(CCC(=O)N(CCO)c3ccccc3)C2=O)cc1	none
CCNC(=O)C1(C)CCN(C(=O)c2cccc(Cl)c2)C1 (stereo unspecified)	none (no result: PABP FP inh, eIF4H FP inh)
O=C(NC(=S)Nc1cccc2cccnc12)c1ccccc1	MLLE-PAM2 inh 39
COCCOC(=O)N1CCCCC1c1cc(C(=O)NCc2ccc(Cl)c(Cl)c2)no1 (stereo unspecified)	none (no result: PABP FP inh, eIF4H FP inh)
CCCNC(=O)c1nn2c(C(F)(F)F)cc(-c3ccccc3)nc2c1Cl	none
COc1ccc2nc(/C(C#N)=C\c3ccc(Oc4ccc([N+](=O)[O-])cn4)cc3)[nH]c2c1	PABP FP inh active, eIF4H FP inh 84
CC(=O)N1CCN(S(=O)(=O)c2cccc(C(=O)NNC(=O)Cn3nc(C)cc3C)c2)CC1	none (no result: PABP FP inh, eIF4H FP inh)
CCc1nc(Nc2ccccc2OC)c2oc3ccccc3c2n1	none
COc1cc(/C=C/C(=O)OCC(=O)Nc2ccc(S(N)(=O)=O)cc2)ccc1O	PABP FP inh 23, eIF4H FP inh 52
O=C(C[C@H]1C[C@H](C(=O)N2CCOCC2)[C@@]2(CCC3CCCC3)c3[nH]c4cc(-c5ccco5)ccc4c3CCN2C1=O)NCCc1ccccn1	none (no result: PABP FP inh, eIF4H FP inh)
O=c1c2c([N+](=O)[O-])cc([N+](=O)[O-])cc2nc2ccccn12	PABP FP inh 57.1, eIF4H FP inh 81.7
CCc1nn(CC(=O)NCCN2CCN(C)CC2)c(=O)c2cc3c(OC)cccc3n12	none
S=c1nc2c(n[nH]1)c1ccccc1n2CCc1ccccc1	MLLE-PAM2 inh 38.7
Cc1ccc(-n2c(SCC(=O)N3CCOCC3)nnc2-c2ccncc2)cc1C	none
CCC(=O)Nc1nn(CC(C)C)c2nc3ccc(C)cc3cc12	none
CCCOc1ccc(OCCSc2ncccn2)cc1	none
COc1ccc2[nH]c(C)c(CN3CCCCC3)c(=O)c2c1	NRP1-CendR mod 32
CC1(c2ccccc2)CC(C)(C)n2c(O)c(C3=NC(=S)NC3=O)c3cccc1c32 (stereo unspecified)	NRP1-CendR mod 26
COc1ccc(CCNC(=O)Nc2nc(C(N)C3CCCCC3)cs2)cc1OC (stereo unspecified)	NRP1-CendR mod 17 (no result: PABP FP inh, eIF4H FP inh)
O=C(/C=C/c1ccco1)N1CCc2ccccc21	eIF4H FP inh 17.6
Cc1nnc(NC(=O)c2sc3ccccc3c2Cl)s1	none
CS(=O)(=O)c1ccc(C(=O)N2CCc3ccccc3C2)cc1	eIF4H FP inh active
CS(=O)(=O)N(CC(=O)Nc1ccccc1-c1ccccc1)c1cccc(F)c1	NRP1-CendR mod 27
CS(=O)(=O)N1CCN(c2ccc([N+](=O)[O-])c(N3CCOCC3)c2)CC1	NRP1-CendR mod 28
